Test results: PubChem BioAssay (NCI)
Where “and” joins values, the source holds several entries; their conditions need not be identical. Equal entries are not always repeated. This is part of a sample that, as a whole, favours compounds with a hit. Of some 79,000 tested, about 15% had one in any assay. More than one record can exist for a structure, and the calls need not agree. Calls of active or inactive are those of the source. Rule as the data show it: active = growth inhibition above about 70%; inactive = the rest.

Experiments:
[1] = NCI Yeast Anticancer Drug Screen. Data for the rad50 strain (AID 155);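 also: 0% = growth of vehicle-only cultures of the same strain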; conditions: S. cerevisiae rad50 strain growth inhibition; at 50.0 µM; stronger effect = higher value
Method in brief: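 Genetically altered yeast (DNA repair pathway); compound treatment; growth inhibition vs vehicle ctrl.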

[2] = NCI Yeast Anticancer Drug Screen. Data for the mec2-1 strain (AID 157); conditions: S. cerevisiae mec2-1 strain, at 50.0 µM, stronger effect = higher value
Method in brief: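 Yeast mec2-1 mutant treated with compound. Readout: growth inhibition vs vehicle controls.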

[3] = NCI Yeast Anticancer Drug Screen. Data for the sgs1 mgt1 strain (AID 161);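 also: 0% = growth of cultures given vehicle only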; conditions: S. cerevisiae sgs1 mgt1 strain, at 50.0 µM, stronger effect = higher value
Method in brief: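 Inhibition of yeast growth, normalised to vehicle-treated controls, is reported for a strain bearing genetic alterations in DNA damage repair.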

[4] = NCI Yeast Anticancer Drug Screen. Data for the cln2 rad14 strain (AID 165);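 also: 0% = growth equal to vehicle treated cultures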; conditions: S. cerevisiae cln2 rad14 strain, at 50.0 µM, stronger effect = higher value
Method in brief: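 cln2 rad14 yeast strain; compound exposure; growth inhibition read vs vehicle controls.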

[5] = NCI Yeast Anticancer Drug Screen. Data for the bub3 strain (AID 167); conditions: S. cerevisiae bub3 mutant strain, at 50.0 µM, stronger effect = higher value
Method in brief: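 Yeast carrying a defined mutation is treated with each compound, and growth is compared with that of vehicle-exposed cells to give inhibition.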

[6] = NCI Yeast Anticancer Drug Screen. Data for the mlh1 rad18 strain (AID 175); conditions: S. cerevisiae mlh1 rad18 strain growth inhibition; at 50.0 µM; stronger effect = higher value
Method in brief: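 Yeast w/ defined DNA-repair lesions; compound exposure; growth vs vehicle controls → % inhibition.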

Row | Structure (SMILES) | growth inhibition [1] | growth inhibition [2] | growth inhibition [3] | growth inhibition [4] | growth inhibition [5] | growth inhibition [6]
1 | [Ni+2].[S-]CC[S-] | 0.4% (inactive) | 12.4% (inactive) | -8.75% (inactive) | 1.95% (inactive) | 0.4% (inactive) | -4.85% (inactive)
2 | O=[N+]([O-])c1ccc([Se]c2ncccn2)c([N+](=O)[O-])c1 | -14.8% (inactive) | 1.95% (inactive) | -19.4% (inactive) | -8.75% (inactive) | -3.15% (inactive) | 0.5% (inactive)
3 | O=C([O-])CC(=O)[O-].O=C([O-])CC(=O)[O-].[K+].[Pd+2] | 14.2% (inactive) | 19.1% (inactive) | 28.2% (inactive) | 26.6% (inactive) | 11.5% (inactive) | 16.2% (inactive)
4 | CC[n+]1cccc2ccccc21 | -0.45% (inactive) and 56.5% (inactive) | -6.7% (inactive) and 60.2% (inactive) | -6.7% (inactive) and 73.5% (active) | -11.2% (inactive) and 5.65% (inactive) | -4.9% (inactive) and 20.5% (inactive) | -25.2% (inactive) and 66.7% (inactive)
5 | COc1cc([C@@H]2c3cc(O)c(OC)cc3C[C@H]3C(=O)OC[C@@H]23)ccc1O | 20.1% (inactive) | -13.7% (inactive) | 26.2% (inactive) | 10.3% (inactive) | 25.3% (inactive) | -1.6% (inactive)
6 | O=C(NCCN1CCOCC1)C1(O)N=C(c2ccccc2)c2ccsc2-n2cccc21 (configuration not stated) | 51.3% (inactive) | 30.3% (inactive) | 64.2% (inactive) | -6.05% (inactive) | 27.6% (inactive) | 36.5% (inactive)
7 | Cc1cccc2c(=O)c([Se]c3coc4c(C)cccc4c3=O)coc12 | -12.4% (inactive) | -15.2% (inactive) | -48.2% (inactive) | -5.8% (inactive) | -13.2% (inactive) | -30.1% (inactive)
8 | O=NO.O=NO.[NH-]C1CCCCC1[NH-].[Pd+2] (configuration not stated) | -11.2% (inactive) | 13.1% (inactive) | 15.2% (inactive) | 21.2% (inactive) | 9.05% (inactive) | -0.3% (inactive)
9 | O=NNc1ccc(Cl)cn1 | -11.5% (inactive) | 3.75% (inactive) | 3.1% (inactive) | -1.45% (inactive) | -18.3% (inactive) | 3.3% (inactive)
10 | Cc1nn[n-]n1.N.N.N.N.N.[Cl-].[Co+3] | 4.25% (inactive) | 6.3% (inactive) | 22.1% (inactive) | 27.9% (inactive) | 9.6% (inactive) | 13.1% (inactive)
11 | CC(C)[C@H](C)/C=C/[C@@H](C)C1CC[C@H]2[C@@]34C=C[C@]5(C[C@@H](O)CC[C@]5(C)[C@H]3CC[C@]12C)OO4 (some centres not stated) | 11.8% (inactive) | 19% (inactive) | -13.2% (inactive) | 2.15% (inactive) | -20.4% (inactive) | -31.6% (inactive)
12 | CC(C)[N+](C)(CCC(C(=O)N(C)C)(c1ccccc1)c1ccccc1)C(C)C | 18.6% (inactive) | -1.55% (inactive) | 4.7% (inactive) | 13.3% (inactive) | -16% (inactive) | 24.4% (inactive)
13 | O=NN1CCNCC1 | -20.1% (inactive) and -11.3% (inactive) | -16.1% (inactive) and -24.3% (inactive) | -16.7% (inactive) and -13.2% (inactive) | -24.5% (inactive) and -9.25% (inactive) | -5.9% (inactive) and -6.1% (inactive) | 8.2% (inactive) and -2.55% (inactive)
14 | NC(CCl)=NC1CN2CCC1CC2 (configuration not stated) | -22.5% (inactive) | -20.4% (inactive) | -13.2% (inactive) | 5.9% (inactive) | -32.1% (inactive) | -7.15% (inactive)
15 | CC(C)(C)c1cc(O)ccc1O | 22.5% (inactive) | -1.55% (inactive) | -29.1% (inactive) | -0.25% (inactive) | -25.7% (inactive) | 24.5% (inactive)
16 | O=C1NC(=S)NC(=O)C1=Cc1ccc(-c2ccccc2)cc1 | 33.1% (inactive) | -12% (inactive) | 16.7% (inactive) | 15.6% (inactive) | 13.3% (inactive) | 15.3% (inactive)
17 | CC1=C(O)C(=O)[C@@H]2O[C@@H]2C1=O | 42% (inactive) | 29.6% (inactive) | 43.8% (inactive) | 14% (inactive) | 31.3% (inactive) | -35.4% (inactive)
18 | O=CC(O)C(O)C1[O][Sb][O]C1CO (configuration not stated) | 0.75% (inactive) | -1.7% (inactive) | -4.45% (inactive) | -53.9% (inactive) | -5.85% (inactive) | -8.85% (inactive)
19 | ClCCn1c(/C=C/c2nc3ccccc3n2CCCl)nc2ccccc21 | 26.1% (inactive) | 5.8% (inactive) | 6.1% (inactive) | -32.1% (inactive) | -3.65% (inactive) | 20.6% (inactive)
20 | CN1C(=O)C2(Cc3cn(C45CC67SSC(CO)(C(=O)N6C4Nc4ccccc45)N(C)C7=O)c4ccccc34)SSC1(CO)C(=O)N2C (configuration not stated) | 90.2% (active) | 90.3% (active) | 90.3% (active) | 89.2% (active) | 90.8% (active) | 89.8% (active)
21 | N#CC(C#N)=Cc1cccc(C=C(C#N)C#N)c1 | -0.55% (inactive) | -3.65% (inactive) | 12.9% (inactive) | 8.3% (inactive) | 0.65% (inactive) | -24.6% (inactive)

Row | Structure (SMILES) | growth inhibition [1] | growth inhibition [2] | growth inhibition [3] | growth inhibition [4] | growth inhibition [5] | growth inhibition [6]
22 | CCCC1CC=CCC12C(=O)NC(=O)NC2=O (configuration not stated) | -4.7% (inactive) | 1.45% (inactive) | 12.7% (inactive) | -6.5% (inactive) | 0.5% (inactive) | 12.9% (inactive)
23 | CCCCOP(=O)(OCCCC)Oc1cccc([N+](=O)[O-])c1 | 6.6% (inactive) | 46.1% (inactive) | 18.9% (inactive) | 28.2% (inactive) | 42.3% (inactive) | 14.5% (inactive)
24 | CN1C2C=CC1c1c(C3=NC(C)(C)CO3)cccc12 (configuration not stated) | -8.15% (inactive) | -8.05% (inactive) | -7.95% (inactive) | -36% (inactive) | 6.85% (inactive) | 2.6% (inactive)
25 | COC1=CC2C3Cc4c(-c5cc(OC)c(O)c6c5CC5C7C=C(OC)C(=O)CC67CCN5C)cc(OC)c(O)c4C2(CCN3C)CC1=O (configuration not stated) | -2.7% (inactive) and -3.05% (inactive) | 1.25% (inactive) and 2.55% (inactive) | -2.75% (inactive) and -13.1% (inactive) | 0.25% (inactive) and -10.2% (inactive) | -2.45% (inactive) and -0.65% (inactive) | 3.7% (inactive) and 12.1% (inactive)
26 | c1ccc(C[P+]2(c3ccccc3)CCCCC2)cc1 | -12.7% (inactive) | -1.05% (inactive) | -0.55% (inactive) | -22.6% (inactive) | -4.95% (inactive) | 3.1% (inactive)
27 | COc1ccc2c(c1)-c1c(ccc(OC)c1OC(=O)C(=O)c1ccccc1)CC(Cl)N(C)CC2.[O]=[Cr](=[O])([OH])[OH] (configuration not stated) | -18.3% (inactive) | -0.55% (inactive) | -19.5% (inactive) | -17% (inactive) | -1.3% (inactive) | -1.25% (inactive)
28 | OCCN=Cc1ccccc1O.OCCN=Cc1ccccc1O.[Ni] | 32.2% (inactive) | 7.3% (inactive) | 17.9% (inactive) | -26.4% (inactive) | 12.8% (inactive) | 18.4% (inactive)
29 | Cc1ccc(S(=O)(=O)NNP(Br)(c2ccccc2)(c2ccccc2)c2ccccc2)cc1 | 26.3% (inactive) | -1.1% (inactive) | 5.7% (inactive) | -0.75% (inactive) | 5.35% (inactive) | 12.4% (inactive)
30 | CC(C)OP(=S)(OC(C)C)SSSP(=S)(OC(C)C)OC(C)C | 14.2% (inactive) | 3.75% (inactive) | 1.95% (inactive) | -3.1% (inactive) | 12.7% (inactive) | 6.25% (inactive)
31 | CCC1CN2CCc3cc(OC)c(OC)cc3C2CC1CC1c2cc(OC)c(OC)cc2CCN1C(=O)C(N)Cc1ccccc1 (configuration not stated) | -8.25% (inactive) | -0.5% (inactive) | -2.3% (inactive) | -3.05% (inactive) | -5.05% (inactive) | 8.5% (inactive)
32 | O=S(=O)(O)c1ccc(CBr)cc1 | -27.6% (inactive) | -27.6% (inactive) | 0.6% (inactive) | -36.4% (inactive) | -3.5% (inactive) | -6.85% (inactive)
33 | C[N+](C)(C)CC(CC(=O)[O-])C1CC1 (configuration not stated) | 3.7% (inactive) | -7.8% (inactive) | -18.6% (inactive) | 2.1% (inactive) | -19.1% (inactive) | -19.1% (inactive)
34 | CN1CCC2CCCCN2CC1=O (configuration not stated) | -4.15% (inactive) | 0.45% (inactive) | -1% (inactive) | -4.35% (inactive) | -12% (inactive) | -4% (inactive)
35 | [Se]=P(N1CCCCC1)(N1CCCCC1)N1CCCCC1 | 21.6% (inactive) | 2.75% (inactive) | 6.4% (inactive) | 6.55% (inactive) | 11.4% (inactive) | 10.2% (inactive)
36 | O=C(CC(=O)C(F)(F)F)c1cccs1.O=C(CC(=O)C(F)(F)F)c1cccs1.O=C(CC(=O)C(F)(F)F)c1cccs1.[Eu] | 27.7% (inactive) | 37.6% (inactive) | 39.5% (inactive) | 9.4% (inactive) | 39% (inactive) | 23.1% (inactive)
37 | CC(=O)Nc1ccc(C(=O)O)cc1 (tested in a mixture with another compound) | -25.9% (inactive) | -43.6% (inactive) | -17.4% (inactive) | 3.65% (inactive) | -46.2% (inactive) | -7.75% (inactive)
38 | CN(C)C(=O)Oc1c(Cl)cc(S(=O)(=O)F)cc1Cl | 26.4% (inactive) | 0.8% (inactive) | 12.7% (inactive) | 12.8% (inactive) | 2.65% (inactive) | 12.4% (inactive)
39 | O=[N+]([O-])c1ccc(/C=C/c2ccc(Cl)c(S(=O)(=O)F)c2)c(Cl)c1 | 15.6% (inactive) | -4.95% (inactive) | -1.7% (inactive) | 2.45% (inactive) | 13% (inactive) | -6.3% (inactive)
40 | O=C(Nc1cccc(F)c1)c1c(O)[nH]c(=S)[nH]c1=O | 26.1% (inactive) | 14.3% (inactive) | 38.4% (inactive) | 10.9% (inactive) | 21.3% (inactive) | 40.2% (inactive)
41 | CC(=O)Nc1nccs1.CC(=O)Nc1nccs1.[Cl][Pt][Cl] | 9% (inactive) | 5.25% (inactive) | 8.8% (inactive) | -1.55% (inactive) | -1.45% (inactive) | 5.1% (inactive)
42 | Cc1cc(N(CCCl)CCCl)ccc1CN1CCCN(Cc2ccc(N(CCCl)CCCl)cc2C)C1c1ccccc1O | 0.25% (inactive) | 14.5% (inactive) | 11.1% (inactive) | -4.5% (inactive) | 0.05% (inactive) | 31.9% (inactive)
